Measurements: PubChem BioAssay (NCI)
The panel holds about 79,000 compounds, 15% with a hit somewhere; the sample as a whole holds those more often. A number with no mark means an inactive call. Calls of active or inactive are those of the source. No stated cut-off is given here; in the data, active means growth inhibition above about 70%; inactive means the rest. Where a SMILES comes first, the peptide text is derived from it.

Key:
[1] = NCI Yeast Anticancer Drug Screen. Data for the rad50 strain (AID 155);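 further: 0% = growth of vehicle-only cultures of the same strain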; conditions: S. cerevisiae rad50 strain growth inhibition; at 50.0 µM; stronger effect = higher value
Outline: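 Relative growth inhibition (compound vs vehicle) was measured in yeast with a defined repair-gene alteration.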

[2] = NCI Yeast Anticancer Drug Screen. Data for the mec2-1 strain (AID 157); conditions: S. cerevisiae mec2-1 strain, at 50.0 µM, stronger effect = higher value
Outline: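 mec2-1 yeast strain, carrying an alteration in DNA damage repair or cell cycle control, was exposed to compounds; growth inhibition was measured relative to vehicle-treated controls.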

[3] = NCI Yeast Anticancer Drug Screen. Data for the sgs1 mgt1 strain (AID 161);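 further: 0% = growth of cultures given vehicle only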; conditions: S. cerevisiae sgs1 mgt1 strain, at 50.0 µM, stronger effect = higher value
Outline: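 Growth of a repair-deficient yeast mutant was monitored after compound treatment and expressed as inhibition relative to vehicle-treated cultures.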

[4] = NCI Yeast Anticancer Drug Screen. Data for the cln2 rad14 strain (AID 165);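 further: 0% = growth equal to vehicle treated cultures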; conditions: S. cerevisiae cln2 rad14 strain, at 50.0 µM, stronger effect = higher value
Outline: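 Yeast carrying cln2 and rad14 alterations (cell cycle control and DNA damage repair) were exposed to compounds. Growth inhibition was measured against vehicle-treated controls.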

[5] = NCI Yeast Anticancer Drug Screen. Data for the bub3 strain (AID 167); conditions: S. cerevisiae bub3 mutant strain, at 50.0 µM, stronger effect = higher value
Outline: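 Screening used yeast with an engineered genetic alteration affecting cell cycle control. Compound-exposed cultures were compared with vehicle cultures, and reduced growth was taken as inhibition.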

[6] = NCI Yeast Anticancer Drug Screen. Data for the mlh1 rad18 strain (AID 175); conditions: S. cerevisiae mlh1 rad18 strain growth inhibition; at 50.0 µM; stronger effect = higher value
Outline: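 Growth inhibition of the yeast strain was measured after compound exposure and expressed relative to vehicle-treated controls. The strain carries defined defects in DNA damage repair.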

| Structure (SMILES) | growth inhibition [1] | growth inhibition [2] | growth inhibition [3] | growth inhibition [4] | growth inhibition [5] | growth inhibition [6] |
| --- | --- | --- | --- | --- | --- | --- |
| COc1cc2c(c(O)c1OC)C(=O)[C@@H]1CCC(=O)N1C2c1ccccc1 (some centres not stated) | 19.1% | 2.7% | 19.4% | 13.1% | 11.3% | -18.4% |
| O=C(COc1ccc(Cl)cc1Cl)Nc1ccc(N=Nc2ccccc2)cc1 | -0.5% | 7.55% | -1.95% | -3.65% | -2.8% | 19.9% |
| Cc1cccc(C(=O)OCCCl)c1 | 15.6% | -7.5% | 8.3% | -29.1% | 5% | 5.2% |
| O=C(N/N=C/c1ccccc1[O-])c1ccccc1O.O=C(N/N=C/c1ccccc1[O-])c1ccccc1O.[Fe+2] | 6.45% | -10.1% | -1.5% | 19.3% | -19.6% | 9.5% |
| Cc1cc(N2CCCCC2)nc(N2CCCCC2)c1C#N | -4.2% | -20.2% | 27.7% | 14.6% | 35.9% | 13.8% |
| CC(=O)NC(C(=O)N1CCCC1C(=O)O)C(C)C (stereo not drawn) (Ac-Val-Pro-OH; configuration not given here) | 7.9% | -3.15% | -6.65% | 1.7% | -19.1% | 0.6% |
| CCc1cc(CSc2ccc(Cl)cc2)ccc1N | 98.5% (active) | 99% (active) | 98.8% (active) | 97.2% (active) | 98% (active) | 98.2% (active) |
| CC1=CC=CNC1(N)Br (configuration not stated) | 3.7% | 4% | 15.8% | 19.4% | 7.55% | -4.9% |
| Cc1ccc(OCc2cccc(Cl)c2)cc1 | 17.8% | -10.4% | 2.5% | -2.9% | -42.1% | -11.3% |
| CSC1(C)C(=O)Nc2cccc([N+](=O)[O-])c21 (configuration not stated) | -9.85% | -20.1% | 1% | -7.5% | 11.8% | 2.45% |
| O=C1C=CC(Nc2ccc(Cl)c(Cl)c2)C1Nc1ccc(Cl)c(Cl)c1 (configuration not stated) | 39.5% | 36.1% | 42.8% | 28.6% | 26.7% | 45% |
| CC[N+](C)(C)c1ccc(/C=C(/C#N)C(=O)OC)cc1 | 7.55% | 9.8% | 12.8% | 11.2% | -1.2% | -1.55% |
| CNC(=O)OCc1nc(SC(C)C)n(C)c1COC(=O)NC | -16% | -10.3% | -27.9% | 4.3% | -18.7% | -28.1% |
| O=NN(CCF)C(=O)N[C@H]1CCCC[C@H]1O | -15.7% | -19.1% | -27.1% | 2.75% | -15.9% | 1.45% |
| CC(C)(C)NC1=NCCNC(c2ccccc2)=C1 | -33.5% | -52.2% | -19.4% | -4.65% | -30.8% | -23.9% |
| OC(c1cc(C2CCCCC2)nc2ccccc12)C1CCCCN1 (configuration not stated) | -13.1% | -0.85% | 8.85% | 2.6% | -5.7% | -12.7% |
| CC(C)(C)OC(=O)NC1CC=CCC1NC(=O)OC(C)(C)C (configuration not stated) | -52.7% | -11.6% | -16.6% | -19.6% | -17.8% | -29.1% |
| Cc1cc(C(O)CCCc2ccccc2)cc(C)c1O (configuration not stated) | 37.6% | 6.4% | 3.7% | 34.4% | 42% | 5.1% |
| CCC(=O)C12OC3OC(C)(C)OC3C1OC(C)(C)O2 (configuration not stated) | 0.25% | 0.75% | -15.2% | 25.1% | -1.9% | 4.7% |
| COc1cccc(C2SCC(=O)N2c2nncs2)c1OC (configuration not stated) | -34.8% | 6% | 9.95% | 8.3% | 2.6% | -9% |
| Cc1cc([N+](=O)[O-])ccc1Sc1c2ccccc2nc2ccccc12 | -63.5% | -16.2% | -13.8% | 11.3% | -17.5% | -18.9% |

| Structure (SMILES) | growth inhibition [1] | growth inhibition [2] | growth inhibition [3] | growth inhibition [4] | growth inhibition [5] | growth inhibition [6] |
| --- | --- | --- | --- | --- | --- | --- |
| O=C1CCCC(CCc2ccccc2)O1 (configuration not stated) | 5.45% | -4.05% | 1.3% | -8% | -37.1% | -7.9% |
| CC1C(=O)OCC2=CCN3CCC(OC(=O)C(C)C1(C)O)C23 (configuration not stated) | 2.25% | -15.8% | -3.45% | 8.05% | 0.9% | -32.5% |
| CCCCN1CSC(=S)N(CCCC)C1 | 39.5% | 45.5% | 59.2% | -10.4% | 51.4% | 37% |
| CN(C)CCCNc1nc2cc(Cl)ccc2o1 | -7.1% | -9.85% | -5.7% | -38.6% | 6.7% | -2.4% |
| O=C1c2ccccc2C(=O)N1CCCSc1ccccc1 | -10.2% | -12.7% | -21.9% | -15.6% | -32.4% | -33.9% |
| COc1ccc2cc3n(cc-2c1=O)CCc1cc2c(cc1-3)OCO2 | -8.65% | -3.1% | 5.65% | -14.4% | -6.65% | 1.45% |
| CC1(C)CC(C)(OC(=O)c2ccccc2)N=N1 (configuration not stated) | 14.6% | -11.1% | 20.1% | -16.4% | 4.35% | 11.1% |
| COc1ccc(/C=N/N2CN(C(C)C(=O)O)C(C)(O)N=C2N)cc1OC (configuration not stated) | -14.2% | -33.8% | -20.7% | -8.95% | -25.6% | -50.8% |
| CC1(C)CCCC2(C)C(C(=O)O)C3CCC45OC3(CC12)OC(=O)C4C1(C)CCCC(C)(C)C1CC5=O (configuration not stated) | 2.15% | 5.65% | -0.9% | 2.85% | -2.1% | 9.25% |
| O=C(O)c1c(O)cc(=O)oc1-c1ccccc1Cl | -17.4% | -23.2% | -17.4% | -13.6% | -18.9% | -16.9% |
| CC(=O)OC1(C(=O)OCC2CCCO2)CCCC1 (configuration not stated) | -9.6% | 5.4% | -3.5% | -9.8% | 25.8% | 6.9% |
| CC(C)CC(NC(=O)CCCCCl)C(=O)O (configuration not stated) | -1.85% | -4.65% | 0.25% | 2.75% | -3.4% | 6.05% |
| Cc1sc2c(c1C)/C(=N\O)c1cccn1-2 | -0.05% | -3.4% | 34% | 26% | 14.4% | -11.6% |
| OCc1ccccc1O | -1.7% | 6.25% | -6.55% | 25.8% | -0.7% | 11.2% |
| O=C(NN1C(=O)C(Cl)C1c1cccc(O)c1)c1ccccc1O (configuration not stated) | -47.5% | -34% | -32.8% | 5.55% | -29.2% | -39.1% |
| COC(=O)c1ccc(OC)cc1O | 1.5% | 1.8% | -13.4% | -19.9% | 3.2% | -2% |
| N#CCCc1c(O)ccc2ccccc12 | 38.6% | 0.6% | 10.1% | -59.9% | 10.5% | 11.6% |
| CCC(C)Sc1nc2ccc(NC(=O)/C=C/C(=O)O)cc2s1 (configuration not stated) | 31.5% | 10% | 11.7% | 15.7% | 13.5% | 16.1% |
| COc1ccc(/C(C#N)=C/c2ccc(N(C)CCC#N)cc2)cc1 | 28.2% | -24.1% | 24.2% | -8.75% | 15.2% | 24.5% |
| CC(=O)c1ccccc1C(=O)O | 6.05% | 7.45% | -6.65% | 7.6% | 6.25% | -9.55% |
| COc1ccc2ccccc2c1C(Cc1ccccc1)NCCO (configuration not stated) | -17.2% | -20.4% | -2.3% | -4.95% | -0.55% | -2.75% |
